Screening results deposited in PubChem BioAssay by National Center for Advancing Translational Sciences (NCATS).
FLuc inh-1: inhibitors of firefly (Photinus pyralis) luciferase; P08659; purified P. pyralis luciferase, luminescence, biochemical; Potency, µM (top dose mostly 115 µM), hits mostly inhibitors; hit rate 2.5% among 76,000; further: on the % scale 0 is the no-effect control and ±100 the full control effect; nearly all actives have a fitted effect of over 65% in size
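Cell-free enzyme assay, 10nM P. pyralis luciferase, luciferin and ATP each at 10uM. Inhibition profiled over a 6-point titration, read as luminescence.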
3T3 cytotox: cytotoxic compounds in NIH 3T3 cells | NIH 3T3 viability, CellTiter-Glo ATP luminescence, 48-72 h | Potency, µM (series often up to 96.7 µM), for inactives: top-dose activity change, negative = cytotoxicity, usual class: inhibitors | hit rate 4.3% among 94,000; further: on the % scale 0 is the no-effect control and ±100 the full control effect; nearly all actives have a fitted effect of over 55% in size
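Viability of NIH 3T3 cells after 48 or 72 hr compound treatment at 37 °C was assessed by CellTiter-Glo, with luminescence imaged following a 10 min room-temperature step.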
NPR1 antag: antagonists of human natriuretic peptide receptor Npr1 | P16066 | HEK293 hNpr1 GloSensor cGMP, ANP-stimulated luminescence | Potency, µM (series often up to 46.3 µM), for the others: at the highest dose activity change, negative = inhibition, actives largely listed as inhibitors | hit rate 1.6% among 76,000 | AID 1347048; calls by dose curve; further: on the % scale 0 is the no-effect control and ±100 the full control effect; nearly all actives have a fitted effect of over 60% in size
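Compound pre-incubated 30 min at room temperature on GloSensor-loaded HEK293 cells stably carrying hNpr1 and the pGS-40F cGMP biosensor. Stimulation uses hNppA at 0.1 nM final; luminescence is taken at baseline and 20 min post-agonist.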
HEK cytotox: cytotoxic compounds in HEK 293 cells | HEK 293 viability, ATP luminescence (CellTiter-Glo), 48-72 h | Potency, µM (top dose mostly 115 µM), inactives show at the highest dose activity change, negative = cytotoxicity, actives largely listed as inhibitors | hit rate 6.6% among 94,000 | AID 1345083; further: on the % scale 0 is the no-effect control and ±100 the full control effect; nearly all actives have a fitted effect of over 60% in size
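HEK 293 seeded at 250 cells/well receive compound via pintool. After 48 or 72 hr at 37 degree Celsius, 5% CO2 and 95% humidity, CellTiter-Glo is dispensed and luminescence read following 10 min at room temperature.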
FLuc SDR no ATP: firefly luciferase binding stabilization, ATP absent. hit rate 7.8% among 1,300. shares compounds with FLuc inh-1. Purified FLuc-C-HiBiT, Nano-Glo HiBiT luminescence, no ATP. Potency, µM (top dose mostly 32.7 µM), for the others: top-dose activation (signal gain), hits mostly activators; further: nearly all actives have a fitted effect of over 55% in size
FLuc SDR ATP: stabilizes firefly luciferase with ATP present; purified FLuc-C-HiBiT + ATP, HiBiT complementation luminescence; shares compounds with FLuc inh-1; Potency, µM (highest dose often 32.7 µM), for inactives: at the highest dose activation (gain of signal), actives largely listed as activators; hit rate 8.7% among 1,300; AID 1963319;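 further: signal reports ligand binding via conformational change of the enzyme rather than luciferase catalysis; % of control where 0% means no effect; nearly all actives have a fitted effect of over 55% in size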
FLuc inh-2: firefly luciferase enzyme inhibition | AID 1963320 | hit rate 42% among 1,300 | Potency, µM (highest dose often 32.7 µM), without a hit: at the top dose activity change, negative = inhibition, usual class: inhibitors | purified FLuc-C-HiBiT enzyme, luciferin luminescence | shares compounds with FLuc inh-1; further: on the % scale 0 is the no-effect control and ±100 the full control effect; nearly all actives have a fitted effect of over 70% in size
NPR1 antag cnf: confirmation of human Npr1 natriuretic peptide receptor antagonists | HEK293 hNpr1 cGMP GloSensor luminescence, ANP-stimulated | shares compounds with NPR1 antag | Potency, µM (highest dose often 57.6 µM), without a hit: at the top dose activity change, negative = inhibition, usual class: inhibitors | hit rate 76% among 1,400 | AID 1347044; calls by dose curve; further: nearly all actives have a fitted effect of over 70% in size
Npr2 selectivity: hNpr2 antagonism, selectivity versus Npr1 | shares compounds with NPR1 antag | HEK293 hNpr2 GloSensor cGMP luminescence, CNP-stimulated | Potency, µM (doses to about 57.6 µM), without a hit: top-dose activity change, negative = inhibition, most hits filed as inhibitors | hit rate 67% among 1,400; calls by dose curve; further: nearly all actives have a fitted effect of over 70% in size
Target sequence (P20594 whole entry, looked up): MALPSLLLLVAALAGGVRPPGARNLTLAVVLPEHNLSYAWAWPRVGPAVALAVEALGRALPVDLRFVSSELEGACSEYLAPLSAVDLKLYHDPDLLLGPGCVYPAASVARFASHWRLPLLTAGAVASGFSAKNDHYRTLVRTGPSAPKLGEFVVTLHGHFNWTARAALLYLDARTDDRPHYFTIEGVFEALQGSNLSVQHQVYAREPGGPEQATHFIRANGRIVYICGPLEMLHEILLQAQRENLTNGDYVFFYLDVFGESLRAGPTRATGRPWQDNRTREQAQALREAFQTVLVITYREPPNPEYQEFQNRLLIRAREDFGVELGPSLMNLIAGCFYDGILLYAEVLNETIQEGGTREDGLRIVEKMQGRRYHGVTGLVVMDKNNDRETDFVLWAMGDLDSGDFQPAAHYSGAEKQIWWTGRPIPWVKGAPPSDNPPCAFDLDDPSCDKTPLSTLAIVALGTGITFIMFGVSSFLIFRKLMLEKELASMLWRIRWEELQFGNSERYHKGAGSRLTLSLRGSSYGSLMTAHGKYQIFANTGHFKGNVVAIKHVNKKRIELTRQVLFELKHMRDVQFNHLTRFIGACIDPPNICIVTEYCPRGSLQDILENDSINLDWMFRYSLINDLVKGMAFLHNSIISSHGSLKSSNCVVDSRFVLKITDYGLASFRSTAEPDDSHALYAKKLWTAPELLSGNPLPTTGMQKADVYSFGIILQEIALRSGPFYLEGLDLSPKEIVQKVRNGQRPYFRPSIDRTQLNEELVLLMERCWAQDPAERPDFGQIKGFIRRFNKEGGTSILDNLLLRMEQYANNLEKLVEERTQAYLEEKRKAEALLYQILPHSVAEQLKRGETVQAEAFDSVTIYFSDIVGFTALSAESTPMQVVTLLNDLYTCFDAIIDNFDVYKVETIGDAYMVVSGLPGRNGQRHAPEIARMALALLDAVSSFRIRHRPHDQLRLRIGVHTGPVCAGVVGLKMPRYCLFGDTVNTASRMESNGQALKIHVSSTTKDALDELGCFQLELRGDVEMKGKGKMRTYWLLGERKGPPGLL
FLuc counter: counter-screen for Npr1 antagonists: firefly luciferase inhibitors. shares compounds with NPR1 antag. purified FLuc enzyme, luminescence, Km substrate. Potency, µM (doses to about 57.6 µM), for the others: at the highest dose activity change, negative = inhibition, usual class: inhibitors. hit rate 0.7% among 1,400. AID 1347047; further: 0% is about no effect
GloSensor cGMP: reduces cGMP signal in GloSensor control cells | HEK293 GloSensor cGMP, SNP-stimulated, luminescence | Potency, µM (series often up to 57.6 µM), for the others: top-dose activity change, negative = inhibition, actives largely listed as inhibitors | hit rate 69% among 1,400 | shares compounds with NPR1 antag; calls by dose curve; further: on the % scale 0 is the no-effect control and ±100 the full control effect; nearly all actives have a fitted effect of over 70% in size
An asterisk follows results filed as active; i = inactive; ? = inconclusive; . = no result given; [ ] = another dose, or the depositor's remark. This is a sample that favours compounds with a hit; in the whole collection about 11% have one here. Unless noted, the call rests on the fitted dose curve; in most records, active means well fitted curve in the direction sought with a large enough effect; inconclusive means small, poorly fitted or top-dose-only effect, or another doubt; inactive means no such curve, though single readings can be large; an effect the other way counts as inactive or inconclusive. Potency means the concentration at half of the fitted maximal effect.

SMILES | FLuc inh-1 | 3T3 cytotox | NPR1 antag | HEK cytotox | others
CCn1nccc1C(=O)N1[C@H]2CC[C@@H]1c1cnc(-c3ccccc3)nc1C2 | i | -39% | 13µM* | ? | NPR1 antag cnf=17µM*;Npr2 selectivity=22µM*;FLuc counter=2%;GloSensor cGMP=15µM*
O=C(O)COCC(=O)N1C[C@@H]2C[C@H](C1)c1ccc(-c3cc4ccccc4s3)c(=O)n1C2 | ? | -9% | 3% | -8%
COc1ccc(S(=O)(=O)NC[C@H]2C[C@@H]3CCN2C[C@@H]3CN(C)c2ccccc2)cc1 | i | 35µM* | 1%[70.6 µM] | ?
CCC(CC)c1cc([C@H]2CN3CC[C@H]2C[C@@H]3CNC(=O)COc2ccccc2)nc(-c2ccncc2)n1 | i | 22µM* | 11µM* | 28µM* | NPR1 antag cnf=17µM*;Npr2 selectivity=17µM*;FLuc counter=-2%;GloSensor cGMP=-9%
Cc1cnc(N2CC3CCC(C2)N3CC(F)(F)F)c([N+](=O)[O-])c1 | . | -17% | . | -7%
COc1cc2c(cc1Oc1cccc(N(C)C)c1)NC(=O)C21CCN(CC2CC2)CC1 | i | 79µM* | ? | ?
COc1ccc(-c2cc3c(cn2)CN(C)CCN3)cn1 | 6.3µM* | ? | -21%[70.6 µM] | -24%[230 µM] | FLuc SDR no ATP=20%[65.7 µM];FLuc SDR ATP=15%[65.7 µM];FLuc inh-2=?
O=C(c1ccsc1)N1[C@H]2CC[C@@H]1c1cnc(-c3ccc(F)cc3)nc1C2 | i | -37% | 8.9µM* | 40µM* | NPR1 antag cnf=14µM*;Npr2 selectivity=11µM*;FLuc counter=-2%;GloSensor cGMP=12µM*
O=C(Nc1ccc2c(c1)OCCO2)c1cccn(Cc2ccccc2)c1=O | . | . | . | . | FLuc SDR no ATP=16%;FLuc SDR ATP=11%;FLuc inh-2=?
COc1cc2c(cc1Oc1cccc(N(C)C)c1)NC(=O)C21CCN(Cc2ccccc2)CC1 | i | 25µM* | 11µM* | 28µM* | NPR1 antag cnf=17µM*;Npr2 selectivity=19µM*;FLuc counter=-2%;GloSensor cGMP=9.7µM*
O=[S+]1([O-])NC2(CCN(CC3CCCCC3)C2)COc2ccncc21 (configuration not stated) | . | 1% | . | -8%
COc1ccc2c(c1)C1(CCN(C(=O)Nc3ccc4c(c3)OCCO4)C1)C(=O)N2C (configuration not stated) | 10µM* | -4% | -15% | -29% | FLuc SDR no ATP=22%;FLuc SDR ATP=15%;FLuc inh-2=?
Cc1cc(C)cc(C(=O)N2CCC3(CC2)c2nccn2-c2ccccc2CN3C)c1 | i | -7% | -3% | ?
COc1cc2c(cc1OC1CCCC1)NC(=O)C21CCN(c2ncccn2)CC1 | i | ? | 0%[70.6 µM] | 100µM*
CN1CCN(C(=O)COc2ccc(-c3nc4ccccc4s3)cc2)CC1 | . | . | . | . | FLuc SDR no ATP=1.6µM*;FLuc SDR ATP=?;FLuc inh-2=0.5µM*
Cc1ccc(C(=O)N2[C@H]3CC[C@@H]2c2cnc(-c4ccccc4)nc2C3)cn1 | i | -9% | 2% | -13%
CN1CCN(C(=O)Cc2c[nH]c3ncc(-c4ccccc4Oc4ccccc4)cc23)CC1 | i | ? | ? | 79µM*
COc1cc2c(cc1Oc1cccc(N(C)C)c1)NC(=O)C21CCN(Cc2cccc(O)c2)CC1 | i | ? | 11µM* | 25µM* | NPR1 antag cnf=19µM*;Npr2 selectivity=22µM*;FLuc counter=-3%;GloSensor cGMP=17µM*
CCOC(=O)[C@H]1CN(C(=O)CCc2ccccc2)[C@]2(C)C(=O)N(CCOC(C)=O)c3ccccc3[C@H]12 | . | -29% | . | 89µM*
CCCN1CCNc2cc(Nc3ccccc3)ncc2C1 | 6.3µM* | ? | -1%[70.6 µM] | 89µM* | FLuc SDR no ATP=27%[65.7 µM];FLuc SDR ATP=19%[65.7 µM];FLuc inh-2=?
CCOC(=O)[C@H]1CN(C(=O)c2ccc3c(c2)OCO3)[C@]2(C)C(=O)N(CCOC)c3ccccc3[C@H]12 | . | ? | . | -24%[57.5 µM]
Cn1nc(-c2ccc3ccccc3c2)cc1[C@H]1CN2CC[C@H]1C[C@@H]2CNC(=O)N1CCOCC1 | i | ? | 0% | ?
COc1ccc(-c2cc([C@H]3CN4CC[C@H]3C[C@@H]4CNC(C)=O)n(C)n2)cc1 | i | ? | 6%[70.6 µM] | -3%[172 µM]
CCCS(=O)(=O)N1[C@H]2CC[C@@H]1c1cnc(-c3ccc(F)cc3)nc1C2 | i | ? | 18µM* | ? | NPR1 antag cnf=17µM*;Npr2 selectivity=19µM*;FLuc counter=-4%;GloSensor cGMP=14µM*
CC[C@H]1CN2CC[C@H]1C[C@@H]2CNC(=O)c1ccco1 | i | -5%[230 µM] | 1%[70.6 µM] | i
SMILES | FLuc inh-1 | 3T3 cytotox | NPR1 antag | HEK cytotox | others
CNCc1cccnc1 | . | i | . | 3%[230 µM]
CC(=O)Nc1ccc(S(=O)(=O)N2C[C@@H]3C[C@H](C2)c2c(-c4cccs4)ccc(=O)n2C3)cc1 | i | -22% | -4% | -2%
O=C(CC1CCCC1)N1[C@H]2CC[C@@H]1c1cnc(-c3ccc(F)cc3)nc1C2 | i | -24% | 4µM* | ? | NPR1 antag cnf=4.3µM*;Npr2 selectivity=6.1µM*;FLuc counter=-1%;GloSensor cGMP=4.3µM*
COc1cc2c(cc1OCc1ccncc1)NC(=O)C21CCN(c2ccccn2)CC1 | i | ? | -27%[70.6 µM] | ?
CCn1cc(-c2cc3c(cn2)CN(C)CCN3)cn1 | . | . | . | . | FLuc SDR no ATP=16%[65.7 µM];FLuc SDR ATP=9%[65.7 µM];FLuc inh-2=?
CCCNC(=O)OC[C@H]1C[C@@H]2CCN1C[C@@H]2c1cc(-c2ccc(OC)cc2)nn1C | i | ? | 7%[70.6 µM] | ?
C=C[C@H]1CN2CC[C@H]1C[C@@H]2CNS(=O)(=O)c1ccc(C)cc1 | i | -1%[174 µM] | -1%[70.6 µM] | 3%[172 µM]
